Sampled rows, rich in hits. Any-hit rate of the full collection: about 8.3%.
HCV inhibitor – blocks hepatitis C virus | AID 651820 | Huh7.5.1 HCVcc-Cre infection, luciferase reporter, 44 h | 340,000 tested, 3.4% active | Potency, µM (series often up to 41.8 µM), without a hit: at the top dose activity change, negative = inhibition, usual class: inhibitors; further: potency means the concentration at half of the fitted maximal effect
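1,000 cells/well; 4 h culture; + compound; + HCVcc-Cre (~0.5 moi); 44 h; luciferase substrate, RT 15 min; read 15 sec.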
MARV entry inh – Marburg virus entry inhibition | Potency, µM (highest dose often 37.8 µM), for inactives: at the highest dose activity change, negative = inhibition, usual class: inhibitors | AID 540276 | Marburg virus pseudotyped entry inhibition, cell reporter | 300,000 tested, 1.8% active; calls by dose curve; tested in HEK293 cells; further: potency means the concentration at half of the fitted maximal effect
FBPA Giardia inh – blocks Giardia fructose-bisphosphate aldolase activity; A8B2U2; purified Giardia FBPA; Potency, µM (top dose mostly 59.6 µM), for the others: top-dose activity, negative = inhibition, hits mostly inhibitors; 290,000 tested, 0.71% active; further: potency means the concentration at half of the fitted maximal effect; nearly all actives have a fitted effect of over 55% in size
Target sequence (A8B2U2 whole entry, looked up): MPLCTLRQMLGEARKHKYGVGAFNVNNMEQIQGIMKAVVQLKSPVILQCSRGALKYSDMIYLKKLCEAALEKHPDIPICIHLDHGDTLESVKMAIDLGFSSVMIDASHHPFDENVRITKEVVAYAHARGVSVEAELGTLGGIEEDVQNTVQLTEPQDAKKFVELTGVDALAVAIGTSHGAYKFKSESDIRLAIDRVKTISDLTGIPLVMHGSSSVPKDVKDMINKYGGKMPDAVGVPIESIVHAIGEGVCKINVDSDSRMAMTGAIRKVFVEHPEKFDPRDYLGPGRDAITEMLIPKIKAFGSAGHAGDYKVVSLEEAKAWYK
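40 nM FBPA preincubated 10 min at RT with compound (up to 57.5 uM final), then substrate plus GAPDH/TPI/NAD/arsenate coupling and diaphorase/resazurin added. Fluorescence read after 20 min at RT, 525/598 nm.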
FMDV inh – blocks foot and mouth disease virus. AID 1159524. 410,000 tested, 1.2% active. FMDV antiviral cell-based qHTS. Potency, µM (highest dose often 57.9 µM), for inactives: at the highest dose activity change, negative = inhibition, usual class: inhibitors; calls by dose curve; tested in HEK293T cells; further: read-out not given here; potency means the concentration at half of the fitted maximal effect; nearly all actives have a fitted effect of over 45% in size
HCMV antiviral – blocks human cytomegalovirus replication. HFF cells, HCMV-luciferase reporter, 72 h; active compounds read low. activity change, negative = inhibition, % at 57.5 µM. 410,000 tested, 4.5% active; in the data active means activity change below about -60%; inconclusive means no clear call, values can overlap the other calls; inactive means above about -39%
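Steps: HFFs plated, 16 h 37C; compounds added; HCMV-luciferase added to MOI 1 PFU/cell; 72 h 37C; OneGlo reagent, 5 min room temperature; luminescence read, normalized to controls.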
Lassa entry inh – Lassa virus entry inhibition. Potency, µM (series often up to 37.9 µM), without a hit: top-dose activity change, negative = inhibition, actives largely listed as inhibitors. 300,000 tested, 1.2% active. Lassa virus pseudotype entry inhibition, cell reporter. AID 540256; calls by dose curve; tested in HEK293 cells; further: potency means the concentration at half of the fitted maximal effect; nearly all actives have a fitted effect of over 50% in size
* = called active by the depositor; ? = inconclusive; . = no result given; [ ] = dose if it differs, or a comment. Unless noted, the call rests on the fitted dose curve; in most records, active means well fitted curve in the direction sought with a large enough effect; inconclusive means small, poorly fitted or top-dose-only effect, or another doubt; inactive means no such curve, though single readings can be large; an effect the other way counts as inactive or inconclusive. On the % scale 0 is the no-effect control and ±100 the full control effect.

SMILES	HCV inhibitor	MARV entry inh	FBPA Giardia inh	FMDV inh	HCMV antiviral	Lassa entry inh
c1ccc(C2=Nn3c(nnc3-c3cc(-c4ccccc4)n[nH]3)SC2)cc1	?	?	-11.5%	?	-28.3	15.8µM*
COc1ccc(CNC(=O)c2cc3oc4ccccc4c3n2C)cc1OC	.	5.01µM*	.	0.0%	?	.
CCc1ccc2nc(N3CCN(C(=O)c4ccccc4)CC3)sc2c1	.	.	.	?	?	-7.7%[46.1 µM]
O=S(=O)(c1cccc2c(S(=O)(=O)N3CCCC3)cccc12)N1CCCC1	-0.6%	1.8%	8.5%	?	5.3	-13.7%
C=CCn1c(C2CCCCC2)n[nH]c1=S	-15.0%	4.4%	?	?	-96.8*	-1.6%
COc1ccc(-c2noc(N3CCC(C(=O)NC(C)c4ccccc4)CC3)n2)cc1 (stereo not drawn)	?	.	-18.6%	?	-63.0*	.
Cc1cc(N2CCC(C)CC2)nc(-c2ccccc2O)n1	?	.	3.7%	-22.6%	-29.3	.
COc1ccc(/C=N/n2c(N)c(S(=O)(=O)c3cccs3)c3nc4ccccc4nc32)cc1OC	9.7%	?	3.4%	-23.9%	-88.0*	-9.9%
CC(=O)OC[C@H]1O[C@@H](n2ncc(=O)[nH]c2=O)[C@H](OC(C)=O)[C@@H]1OC(C)=O	28.0%	?	-4.6%	-15.5%	.	0.731µM*
CN(C)CCNC(=O)/C(=C/c1ccc(-c2cccc(Cl)c2)o1)NC(=O)c1ccccc1	11.2µM*	8.2µM*	-6.3%	-16.1%	11.6	?
O=C(O)C(S)[C@@H](S)C(=O)O (stereo partly drawn)	.	.	?	0.0%	.	.
Cn1cc(SCC(=O)Nc2ccc3c(c2)OCO3)c2ccccc21	-6.0%	.	-12.5%	8.2%	16.9	.
COc1cccc(Oc2nnnn2-c2ccccc2)c1	-1.6%	0.2%	-0.5%	61.5%	101.0	18.5%
Cc1cccc(C)c1NC(=O)c1cn(-c2ccccc2)nc1-c1ccccc1	?	17.0%	15.9%	-20.0%	-64.4*	-2.6%
COc1cccc(-c2csc(N3CCN(C(=S)Nc4ccccc4)CC3)n2)c1	-18.6%	20.7%	-2.1%	.	-8.2	-10.2%
CC1CCCCC12NC(=O)N(CC(=O)N1CCN(Cc3ccc(C#N)cc3)CC1)C2=O (stereo not drawn)	10µM*	.	.	?	0.0	.
COc1cccc(/C=N/n2c(N)c(S(=O)(=O)c3cccs3)c3nc4ccccc4nc32)c1	-17.2%	-1.1%	7.2%	18.8%	-61.6*	0.7%
CCOC(=O)c1c(NC(=O)COc2ncnc3ccccc23)sc(C(C)=O)c1C	7.08µM*	-30.5%	6.1%	-5.4%	14.4	-10.5%
COCCC(=O)Nc1ccc2c(c1)CN(C(=O)CCSC)CC2	6.2%	-5.5%[46.1 µM]	-0.9%	-9.0%	-27.1	2.2%
Cc1ccccc1C(=O)N1CCN(c2ccc(NC(=O)CSc3ccc(Cl)cc3)cc2)CC1	11.2µM*	11.2µM*	4.3%	?	-70.6*	?
Cc1ccccc1-c1noc(-c2ccc(O)cc2)n1	14.1µM*	?	3.8%	.	-16.5	?
Cc1ccc(C(=O)N2CCc3cc(CNC(=O)CSc4ccccc4)ccc32)cc1	.	.	.	5.5%	?	?
Cc1cc(C)n2cc(CSc3ccc(Br)cc3)nc2n1	-11.8%	29.9%[46.1 µM]	-7.5%	19.2%	30.0	3.6%[46.1 µM]
O=C(N(c1ccccc1)c1ccccc1)N(c1ccccc1)c1ccccc1	-1.3%	4.8%	10.9%	-28.8%	13.1	.
CC1(C)Cc2c(C#N)c(NCc3ccco3)nc(-c3ccco3)c2CO1	-9.2%	-8.0%	-25.8%	-21.5%	-12.7	-20.0%
SMILES	HCV inhibitor	MARV entry inh	FBPA Giardia inh	FMDV inh	HCMV antiviral	Lassa entry inh
COc1ccc(C(=O)C(=NNc2ccccc2)c2ccc(OC)cc2)cc1	?	?	.	-13.9%	?	-19.8%[46.1 µM]
O=c1c2cccnc2[nH]c(=S)n1CCCN1CCN(c2ccc(F)cc2)CC1	-5.4%	4.61µM*	?	-18.5%	-24.4	5.8µM*
N/C(=N\OC(=O)c1cccc2ccccc12)c1ccccn1	?	?	-2.9%	-13.0%	26.8	?
CCc1cccc(C)c1NC(=S)NCCc1c(C)[nH]c2ccc(C)cc12	35.5µM*	?	-1.8%	18.2%	-71.7*	?
CCOc1ccc(Nc2nc3cc(S(=O)(=O)N(CC)CC)ccc3o2)cc1	10µM*	?	-8.9%	-20.2%	.	?
O=C(Cc1ccc(Cl)cc1Cl)Nc1ccc(OC(F)F)c(Cl)c1	?	?	2.4%	-22.2%	?	-2.8%
CN(CC1CCCO1)S(=O)(=O)c1ccc(C(=O)Nc2ccccc2F)cc1 (stereo not drawn)	17.3%	0.5%	.	11.9%	-12.1	-22.2%
COc1ccc(C(=O)N2CCN(c3ccc(NC(=O)c4cccs4)cc3)CC2)cc1	?	-23.7%	10.2%	?	-67.8*	0.8%
CCOc1cc(NS(=O)(=O)c2ccc(OC)cc2)c(OCC)cc1NC(=O)c1ccco1	-4.8%	?	?	-7.2%	-96.7*	-12.7%
Cc1cc(Cl)nc2ccc(Cc3ccc4nc(Cl)cc(C)c4c3)cc12	10µM*	.	-1.4%	?	37.0	.
CN(C)CCOC1(Cc2ccc(F)cc2)CCC(C(C)(C)C)CC1 (stereo not drawn)	-9.5%	11.2µM*	.	-28.5%	?	?
COc1ccc(-c2csc(C(C)(O)c3cccnc3)n2)cn1 (stereo not drawn)	.	.	.	-15.1%	-12.0	.
CN(N=Cc1ccc([N+](=O)[O-])cc1)c1ccccn1	.	.	.	34.5%	-69.8*	.

Compound activity from PubChem BioAssay.
